Calls of active or inactive are those of the source. Unless noted, no rule for the calls is given here.
Experiments:
[1] = system: Wnt5a (protein binding on small-molecule microarray); test: Wnt5a binders on small-molecule microarray, primary screen, biophysical, 635/667 nm fluorescence (AID 1142); conditions: 635 nm fluorescence, higher = more signal;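 also: fluorescence read at 667 nm with signal to noise per printed feature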
[2] = cell viability in Huh7 cells, primary screen, cytotoxicity control for HCV replication inhibitor project, CellTiter-Glo luminescence, basal, 48 h (AID 1143); conditions: Huh7 HCV replicon, higher = more signal, called active from +8 up or from −8 down;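 also: Huh7 hepatoma cells carrying a hepatitis C replication reporter with no stimulus; test concentration not given here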
[3] = P. aeruginosa biofilm formation inhibitors, primary screen, PAO1 strain, BacTiter-Glo luminescence, LB-PBS (AID 1144); conditions: 12 h, higher = more signal
[4] = CREB reporter modulators without forskolin, primary screen, cell-based, PC12, CRE-LacZ reporter, unstimulated (AID 1145); conditions: no forskolin, luminescence, 4.5 h, higher = more signal, called active from +8 up or from −8 down
[5] = CREB reporter modulators under forskolin, primary screen, cell-based, PC12, CRE-LacZ reporter, forskolin-stimulated (AID 1146); conditions: luminescence, 4.5 h, higher = more signal, called active from +8 up or from −8 down;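 also: PC12 cells with 6xCRE LacZ reporter stimulated by forskolin 10 µM; beta-galactosidase reporter signal reflecting CREB driven transcription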
[6] = target: Streptavidin (Streptomyces avidinii) (UniProt P22629); test: streptavidin binders on small-molecule microarray, primary screen, artefact control for SMM compound annotation, biophysical, 635/667 nm fluorescence (AID 1147); conditions: streptavidin binding, higher = more signal;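 also: signal reflects streptavidin binding to arrayed compounds as a control protein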
[7] = small-molecule binders of probe aInhba, primary screen, biochemical, small-molecule microarray, 635/667 nm fluorescence (AID 1148); conditions: higher = more signal;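 also: score merges 667nm spot fluorescence with signal-to-noise for antibody binding to printed compounds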
Torsin-1A (Homo sapiens) [8] = target: Torsin-1A (Homo sapiens) (UniProt O14656); test: torsin A binders from cell lysate, primary screen, small-molecule microarray, wild-type, 635/667 nm (AID 1149); conditions: COS7 hTOR1A-WT lysate, 635 nm fluorescence, higher = more signal
Torsin-1A (Homo sapiens) [9] = target: Torsin-1A (Homo sapiens) (UniProt O14656); test: small-molecule binders of mutant TOR1A in lysate, primary screen, cell lysate, small-molecule microarray, COS7 lysate, 635/667 nm fluorescence (AID 1150); conditions: COS7 hTOR1A mutant lysate, 635 nm fluorescence, higher = more signal;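 also: score pools 667 nm emission and signal to noise measuring lysate protein binding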
[10] = system: Sonic hedgehog protein (Shh); test: small-molecule binders of Shh protein, primary screen, biochemical, small-molecule microarray, 635/667 nm fluorescence (AID 1151); conditions: small-molecule microarray binding, 635 nm fluorescence; higher = more signal;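 also: Shh protein binding to compounds spotted on small-molecule microarray slides; score combines spot fluorescence intensity with signal-to-noise across triplicate slides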
[11] = E. coli DRC41 culture turbidity changes, primary screen, E. coli filamentation inducer project, strain DRC41, OD650, 48 h (AID 1152);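 also: E. coli MC1000 strain DRC41 lacking acrAB efflux pump and sulA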; conditions: E. coli DRC41 (acrAB sulA), higher = more signal, called active from +8 up or from −8 down
[12] = small-molecule binders of probe aLefty1, primary screen, biochemical, small-molecule microarray, 635/667 nm fluorescence (AID 1153); conditions: higher = more signal;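 also: score merges spot fluorescence with signal-to-noise ratio from the scanned slide images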
[13] = PSAC antagonists in infected red cells, primary screen, cell-based, P. falciparum Indochina, OD700, 1 h (AID 1154); conditions: P. falciparum Indochina infected RBC osmotic lysis, higher = more signal, called active from +8 up or from −8 down
[14] = PSAC antagonists in infected red cells, primary screen, cell-based, P. falciparum Indochina, OD700, 2 h (AID 1155);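 also: lysis reports solute entry through the parasite surface anion channel PSAC; channel blockers reduce lysis of infected cells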; conditions: P. falciparum Indochina infected erythrocytes, osmotic lysis OD700; higher = more signal, called active from +8 up or from −8 down
[15] = osmotic lysis modulators in infected erythrocytes, primary screen, PSAC antagonist project, cell-based, P. falciparum Indochina, OD700, 3 h (AID 1156); conditions: higher = more signal, called active from +8 up or from −8 down
[16] = PSAC antagonists in infected red cells, primary screen, cell-based, P. falciparum Indochina, OD700, 18 h (AID 1157); conditions: P. falciparum Indochina infected erythrocytes, osmotic lysis OD700, 18 h; higher = more signal, called active from +8 up or from −8 down
[17] = modulators of S6 phosphorylation in cells, primary screen, cell-based, A549, cytoblot, luminescence, serum-stimulated (AID 1158); conditions: A549 phospho-S6 cytoblot, 5 h, higher = more signal;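 also: serum-stimulated A549 lung adenocarcinoma cells; signal is phosphorylated S6 detected by cytoblot immunostaining with HRP secondary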
[18] = target: NADPH oxidase 2 (Homo sapiens) (UniProt P04839); test: NOX2-dependent H2O2 signal modulators, primary screen, NOX inhibitor project, cell-based, HEK293-NOX2, PMA-stimulated, Amplex Red fluorescence (AID 1159); conditions: 45 min, higher = more signal, called active from +8 up or from −8 down; also: test concentration not given here
[19] = target: NADPH oxidase 4 (Homo sapiens) (UniProt Q9NPH5); test: NOX4-dependent H2O2 signal modulators, primary screen, NOX inhibitor project, cell-based, HEK293-NOX4, tetracycline-induced, Amplex Red fluorescence (AID 1160); conditions: 45 min, higher = more signal, called active from +8 up or from −8 down
[20] = target: NADPH oxidase 5 (Homo sapiens) (UniProt Q96PH1); test: NOX5-dependent H2O2 signal modulators, primary screen, NOX inhibitor project, cell-based, HEK293-NOX5, Amplex Red fluorescence (AID 1161); conditions: HEK293-NOX5, ionomycin, 45 min, higher = more signal
NADPH oxidase 5 (Homo sapiens), sequence (Q96PH1 whole entry, looked up): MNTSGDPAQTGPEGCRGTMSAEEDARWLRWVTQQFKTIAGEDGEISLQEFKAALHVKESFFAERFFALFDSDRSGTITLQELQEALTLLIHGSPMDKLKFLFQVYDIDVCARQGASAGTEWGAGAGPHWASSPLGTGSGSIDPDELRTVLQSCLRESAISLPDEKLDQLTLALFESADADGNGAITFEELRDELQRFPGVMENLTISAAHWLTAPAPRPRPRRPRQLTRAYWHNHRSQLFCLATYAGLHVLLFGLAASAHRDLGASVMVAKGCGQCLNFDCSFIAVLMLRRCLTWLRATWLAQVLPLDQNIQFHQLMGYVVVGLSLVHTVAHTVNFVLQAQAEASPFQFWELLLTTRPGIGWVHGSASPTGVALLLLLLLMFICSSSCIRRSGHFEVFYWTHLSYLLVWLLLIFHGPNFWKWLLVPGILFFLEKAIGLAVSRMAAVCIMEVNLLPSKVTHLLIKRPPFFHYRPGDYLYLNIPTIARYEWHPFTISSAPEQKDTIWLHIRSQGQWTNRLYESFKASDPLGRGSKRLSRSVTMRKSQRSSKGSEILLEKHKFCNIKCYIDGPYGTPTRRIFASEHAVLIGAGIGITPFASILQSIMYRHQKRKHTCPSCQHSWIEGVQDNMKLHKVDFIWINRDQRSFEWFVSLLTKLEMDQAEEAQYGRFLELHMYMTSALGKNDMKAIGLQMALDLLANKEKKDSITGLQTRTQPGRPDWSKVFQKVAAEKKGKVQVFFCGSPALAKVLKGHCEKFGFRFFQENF

NADPH oxidase 4 (Homo sapiens), sequence (Q9NPH5 whole entry, looked up): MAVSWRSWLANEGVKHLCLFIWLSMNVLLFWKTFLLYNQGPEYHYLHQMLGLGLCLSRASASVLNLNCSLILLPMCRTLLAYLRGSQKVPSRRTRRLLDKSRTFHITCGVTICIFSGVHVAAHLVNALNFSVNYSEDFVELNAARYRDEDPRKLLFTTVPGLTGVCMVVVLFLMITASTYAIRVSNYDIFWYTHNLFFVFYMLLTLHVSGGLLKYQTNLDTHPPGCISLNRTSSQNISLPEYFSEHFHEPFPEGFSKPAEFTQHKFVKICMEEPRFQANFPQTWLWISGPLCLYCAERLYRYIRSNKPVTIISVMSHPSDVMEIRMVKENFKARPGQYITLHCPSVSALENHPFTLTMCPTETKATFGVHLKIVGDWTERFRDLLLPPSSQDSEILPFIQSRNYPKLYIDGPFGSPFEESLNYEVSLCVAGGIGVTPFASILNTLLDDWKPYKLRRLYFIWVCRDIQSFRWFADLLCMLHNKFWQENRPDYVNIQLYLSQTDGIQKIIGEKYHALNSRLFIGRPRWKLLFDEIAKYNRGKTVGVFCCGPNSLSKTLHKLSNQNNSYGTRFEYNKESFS
Streptavidin (Streptomyces avidinii), sequence (P22629 whole entry, looked up): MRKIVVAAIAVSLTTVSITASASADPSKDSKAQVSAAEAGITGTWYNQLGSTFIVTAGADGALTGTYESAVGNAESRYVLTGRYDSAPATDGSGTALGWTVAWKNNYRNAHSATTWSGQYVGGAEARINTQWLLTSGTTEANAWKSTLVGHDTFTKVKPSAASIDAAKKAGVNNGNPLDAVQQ
NADPH oxidase 2 (Homo sapiens), sequence (P04839 whole entry, looked up): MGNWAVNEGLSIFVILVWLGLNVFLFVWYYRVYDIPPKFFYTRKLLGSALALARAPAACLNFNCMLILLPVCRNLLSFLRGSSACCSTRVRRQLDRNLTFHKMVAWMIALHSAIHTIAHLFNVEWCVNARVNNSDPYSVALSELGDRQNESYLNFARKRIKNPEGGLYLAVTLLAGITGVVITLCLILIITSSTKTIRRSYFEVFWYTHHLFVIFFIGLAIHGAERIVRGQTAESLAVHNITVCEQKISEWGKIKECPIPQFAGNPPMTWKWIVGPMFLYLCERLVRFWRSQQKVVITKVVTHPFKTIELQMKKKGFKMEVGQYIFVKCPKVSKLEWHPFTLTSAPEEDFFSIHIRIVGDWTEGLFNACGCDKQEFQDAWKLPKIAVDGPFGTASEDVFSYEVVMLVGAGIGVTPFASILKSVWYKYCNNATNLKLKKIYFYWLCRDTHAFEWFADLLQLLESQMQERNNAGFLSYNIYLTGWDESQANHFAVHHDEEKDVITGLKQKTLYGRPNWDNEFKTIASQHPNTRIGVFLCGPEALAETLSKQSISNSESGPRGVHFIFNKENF
Torsin-1A (Homo sapiens), sequence (O14656 whole entry, looked up): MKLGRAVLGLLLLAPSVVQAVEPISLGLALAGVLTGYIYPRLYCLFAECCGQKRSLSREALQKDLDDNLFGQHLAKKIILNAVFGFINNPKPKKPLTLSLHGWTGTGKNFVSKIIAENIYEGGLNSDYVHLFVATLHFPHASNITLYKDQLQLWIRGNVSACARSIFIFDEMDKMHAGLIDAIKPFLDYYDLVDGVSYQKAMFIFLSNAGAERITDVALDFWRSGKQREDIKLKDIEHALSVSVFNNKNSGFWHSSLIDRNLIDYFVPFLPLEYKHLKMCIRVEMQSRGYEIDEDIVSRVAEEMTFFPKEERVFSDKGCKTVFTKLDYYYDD

| Structure (SMILES) | composite z-score [1] | z-score [2] | z-score [3] | z-score [4] | z-score [5] | composite z-score [6] | composite z-score [7] | composite z-score (Torsin-1A (Homo sapiens) [8]) | composite z-score (Torsin-1A (Homo sapiens) [9]) | composite z-score [10] | z-score [11] | composite z-score [12] | z-score [13] | z-score [14] | z-score [15] | z-score [16] | z-score [17] | z-score [18] | z-score [19] | z-score [20] |
| --- | --- | --- | --- | --- | --- | --- | --- | --- | --- | --- | --- | --- | --- | --- | --- | --- | --- | --- | --- | --- |
| COc1ccc([Si](C)(C)[C@H]2[C@H](CC(=O)N3CCC[C@H]3CO)O[C@@]3(C(=O)N(Cc4cccc(N5C(=O)c6cccc7cccc5c67)c4)c4ccccc43)[C@@H]2C)cc1 | 1.08 | -3.59 (inactive) | 0.346 (inactive) | 1.46 (inactive) | 1.16 (inactive) | 0.309 | 0.392 | 0.84 | 0.836 | 2.21 | -0.577 (inactive) | 0.302 | 7.61 (inactive) | 0.753 (inactive) | 0.442 (inactive) | 0.623 (inactive) | -0.366 | 1.35 (inactive) | -0.292 (inactive) | 4.06 |
| COC(=O)C(CC#Cc1ccc2c(c1)[C@]1(C(=O)N2)[C@H](C(=O)O)[C@H]2C(=O)O[C@H](c3ccccc3)[C@H](c3ccccc3)N2[C@@H]1c1ccc(O)cc1)C(=O)OC | -0.265 | 0.674 (inactive) | -0.208 (inactive) | -0.467 (inactive) | -0.686 (inactive) | -0.641 | -0.0405 | -0.21 | 0.446 | -0.613 | -0.818 (inactive) | 0.145 | 1.83 (inactive) | -0.038 (inactive) | -0.15 (inactive) | -0.0548 (inactive) | 0.148 | 0.699 (inactive) | -0.0438 (inactive) | 0.921 |
| COC(=O)c1c(CC[C@@H](CO)NC(=O)N[C@H](Cn2cc(Cc3ccccc3)nn2)C(C)C)oc(C(C)=O)c1C(=O)OC | 0.367 | -2.8 (inactive) | -0.973 (inactive) | 0.904 (inactive) | -1.21 (inactive) | -0.166 | -0.0759 | -0.372 | 0.882 | 2.1 | 0.618 (inactive) | -0.101 | 1.62 (inactive) | -0.452 (inactive) | 0.695 (inactive) | -0.177 (inactive) | 1.53 | -3.91 (inactive) | -1.31 (inactive) | 0.197 |
| COC(=O)[C@@]1(Cc2ccc(F)cc2)[C@H]2c3cc(C(=O)N(C)C)n(CC4CC4)c3C[C@H]2CN1C(=O)c1ccccc1 | 1.96 | -2.68 (inactive) | 0.163 (inactive) | 1.54 (inactive) | 0.581 (inactive) | 1.79 | 1.56 | -0.532 | 0.224 | -1.04 | -0.98 (inactive) | 2.06 | 3.33 (inactive) | 1.15 (inactive) | 1.07 (inactive) | 1.4 (inactive) | -0.884 | -0.0955 (inactive) | 0.281 (inactive) | 0.873 |
| CC(C)N1C(=O)c2ccccc2[C@](C)(C(=O)NCc2ccccc2)[C@@H]1c1ccc(CO)cc1 | -0.111 | -0.139 (inactive) | 0.261 (inactive) | 0.558 (inactive) | -0.074 (inactive) | -0.558 | -0.154 | 1.3 | -0.119 | -0.0391 | -0.884 (inactive) | -0.101 | 1.53 (inactive) | 0.349 (inactive) | 0.24 (inactive) | 0.645 (inactive) | 0.0331 | -0.291 (inactive) | -0.0216 (inactive) | -0.54 |
| COc1cc(OC)c(C(O)C2C=CC3C(=O)NC(=O)C3N2Nc2ccc(Cl)cc2Cl)cc1Br (stereo not given) | 0.153 | -2.57 (inactive) | -0.835 (inactive) | 0.433 (inactive) | -0.919 (inactive) | 1.64 | 0.0111 | -0.241 | 0.414 | -0.366 | -2.02 (inactive) | 0.689 | 4.81 (inactive) | 1.4 (inactive) | -0.372 (inactive) | 1.84 (inactive) | -0.924 | -0.603 (inactive) | -5.17 (inactive) | -1.12 |
| COCCCNC(=O)[C@@]1(Cc2ccccc2N=[N+]=[N-])N=C(c2ccc(OCCCO)cc2)O[C@H]1c1ccccc1N=[N+]=[N-] | 0.266 | -4.63 (inactive) | -0.557 (inactive) | 0.834 (inactive) | -0.803 (inactive) | 1.14 | 0.3 | 0.328 | 1.05 | -0.319 | -0.439 (inactive) | 0.302 | 28.8 (active) | 25.2 (active) | 2.41 (inactive) | 5.91 (inactive) | 0.621 | -2.05 (inactive) | 0.518 (inactive) | -2.22 |
| COCCOC(=O)N1C(=O)[C@@]2(c3cc(C#CCNC(N)=O)ccc31)[C@H](C(=O)NC[C@H](O)c1ccccc1)[C@H]1C(=O)O[C@H](c3ccccc3)[C@H](c3ccccc3)N1[C@@H]2c1ccccc1OCCO | 0.8 | -0.417 (inactive) | -0.0351 (inactive) | -0.199 (inactive) | -0.972 (inactive) | -0.198 | 0.801 | 0.403 | 0.593 | 1.08 | -0.119 (inactive) | 1.28 | 2.05 (inactive) | 0.35 (inactive) | 0.927 (inactive) | 0.317 (inactive) | 0.239 | 1.91 (inactive) | 1.63 (inactive) | -0.63 |

— PubChem BioAssay
